The record followed here is ChEMBL document CHEMBL2218924, “A broad activity screen in support of a chemogenomic map for kinase signalling research and drug discovery” (Biochem J, 2013).

As usually defined, the residual activity is the signal under treatment as a percentage of the control signal.

The target of test [1] is Ephrin type-A receptor 7 (Homo sapiens) (UniProt Q15375). The conditions noted are these: at 10 µM.
In test [2] the target is T1, Ephrin type-B receptor 3 (Homo sapiens) (UniProt P54753).
T1 sequence (whole entry): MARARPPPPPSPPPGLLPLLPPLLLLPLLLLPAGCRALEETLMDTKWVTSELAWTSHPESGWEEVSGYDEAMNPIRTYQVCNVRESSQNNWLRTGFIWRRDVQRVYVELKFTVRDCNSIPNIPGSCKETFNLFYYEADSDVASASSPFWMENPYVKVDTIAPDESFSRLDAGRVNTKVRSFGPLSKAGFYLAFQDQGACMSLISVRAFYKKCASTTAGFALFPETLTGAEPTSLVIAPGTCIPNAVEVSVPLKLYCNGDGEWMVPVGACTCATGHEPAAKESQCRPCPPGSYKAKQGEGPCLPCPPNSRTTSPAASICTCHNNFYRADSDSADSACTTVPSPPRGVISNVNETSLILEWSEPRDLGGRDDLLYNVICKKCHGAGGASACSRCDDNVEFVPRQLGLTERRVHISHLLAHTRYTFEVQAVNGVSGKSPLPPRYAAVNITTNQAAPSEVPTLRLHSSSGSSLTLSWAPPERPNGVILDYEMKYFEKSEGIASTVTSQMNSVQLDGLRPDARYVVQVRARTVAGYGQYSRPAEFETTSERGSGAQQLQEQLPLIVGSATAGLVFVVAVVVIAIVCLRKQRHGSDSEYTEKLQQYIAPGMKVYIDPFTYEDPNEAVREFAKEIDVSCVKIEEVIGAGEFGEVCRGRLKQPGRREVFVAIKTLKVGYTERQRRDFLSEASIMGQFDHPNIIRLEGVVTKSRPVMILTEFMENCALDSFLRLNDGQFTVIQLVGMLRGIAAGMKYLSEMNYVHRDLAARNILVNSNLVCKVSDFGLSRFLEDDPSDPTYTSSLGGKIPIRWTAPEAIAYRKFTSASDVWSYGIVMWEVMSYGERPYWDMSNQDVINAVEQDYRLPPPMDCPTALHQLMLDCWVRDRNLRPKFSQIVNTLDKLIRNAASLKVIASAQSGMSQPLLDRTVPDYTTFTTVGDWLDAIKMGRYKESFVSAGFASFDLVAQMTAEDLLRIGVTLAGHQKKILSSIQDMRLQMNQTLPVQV
As to conditions: at 1 µM; call rule not given here.

The target of test [3] is T1, Ephrin type-B receptor 3 (Homo sapiens). As to conditions: at 10 µM.
The target in test [4] is T2, Ephrin type-B receptor 4 (Homo sapiens) (UniProt P54760).
T2 sequence (whole entry): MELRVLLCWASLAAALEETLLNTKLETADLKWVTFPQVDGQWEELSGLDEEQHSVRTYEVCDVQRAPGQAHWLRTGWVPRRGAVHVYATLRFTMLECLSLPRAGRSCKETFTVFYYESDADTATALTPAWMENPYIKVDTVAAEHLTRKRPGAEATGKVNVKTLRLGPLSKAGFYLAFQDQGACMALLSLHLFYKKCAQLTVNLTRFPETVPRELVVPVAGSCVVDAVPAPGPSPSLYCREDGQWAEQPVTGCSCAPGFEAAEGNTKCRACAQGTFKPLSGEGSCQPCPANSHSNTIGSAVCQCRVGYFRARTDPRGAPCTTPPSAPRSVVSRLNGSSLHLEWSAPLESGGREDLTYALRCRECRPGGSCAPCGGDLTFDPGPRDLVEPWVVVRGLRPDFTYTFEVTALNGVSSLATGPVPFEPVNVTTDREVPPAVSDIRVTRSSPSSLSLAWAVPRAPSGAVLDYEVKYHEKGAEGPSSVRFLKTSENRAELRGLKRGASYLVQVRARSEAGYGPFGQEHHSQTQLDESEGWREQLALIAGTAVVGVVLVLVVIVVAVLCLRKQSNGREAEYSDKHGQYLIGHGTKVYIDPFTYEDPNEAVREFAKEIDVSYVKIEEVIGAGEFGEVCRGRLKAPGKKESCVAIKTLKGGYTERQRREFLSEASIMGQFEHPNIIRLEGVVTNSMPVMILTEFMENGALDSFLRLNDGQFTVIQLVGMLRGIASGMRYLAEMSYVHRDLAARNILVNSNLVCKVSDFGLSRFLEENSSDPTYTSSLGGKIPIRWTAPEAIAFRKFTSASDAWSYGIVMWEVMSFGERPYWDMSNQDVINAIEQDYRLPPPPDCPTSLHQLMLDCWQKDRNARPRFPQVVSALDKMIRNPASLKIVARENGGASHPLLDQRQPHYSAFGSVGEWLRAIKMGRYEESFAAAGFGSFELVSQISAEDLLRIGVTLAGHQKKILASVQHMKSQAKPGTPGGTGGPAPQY
As to conditions: at 1 µM.

Test [5] deals with T2, Ephrin type-B receptor 4 (Homo sapiens). As to conditions: at 10 µM.
Test [6] has as its target Receptor tyrosine-protein kinase erbB-4 (Homo sapiens) (UniProt Q15303). The conditions noted are these: at 1 µM.
Test [7] shares this target. As to conditions: at 10 µM.
Test [8] concerns the target Focal adhesion kinase 1 (Homo sapiens) (UniProt Q05397). The conditions noted are these: at 1 µM.

SMILES strings stand for the structures.

Receptor tyrosine-protein kinase erbB-4 (Homo sapiens), sequence (Q15303 whole entry): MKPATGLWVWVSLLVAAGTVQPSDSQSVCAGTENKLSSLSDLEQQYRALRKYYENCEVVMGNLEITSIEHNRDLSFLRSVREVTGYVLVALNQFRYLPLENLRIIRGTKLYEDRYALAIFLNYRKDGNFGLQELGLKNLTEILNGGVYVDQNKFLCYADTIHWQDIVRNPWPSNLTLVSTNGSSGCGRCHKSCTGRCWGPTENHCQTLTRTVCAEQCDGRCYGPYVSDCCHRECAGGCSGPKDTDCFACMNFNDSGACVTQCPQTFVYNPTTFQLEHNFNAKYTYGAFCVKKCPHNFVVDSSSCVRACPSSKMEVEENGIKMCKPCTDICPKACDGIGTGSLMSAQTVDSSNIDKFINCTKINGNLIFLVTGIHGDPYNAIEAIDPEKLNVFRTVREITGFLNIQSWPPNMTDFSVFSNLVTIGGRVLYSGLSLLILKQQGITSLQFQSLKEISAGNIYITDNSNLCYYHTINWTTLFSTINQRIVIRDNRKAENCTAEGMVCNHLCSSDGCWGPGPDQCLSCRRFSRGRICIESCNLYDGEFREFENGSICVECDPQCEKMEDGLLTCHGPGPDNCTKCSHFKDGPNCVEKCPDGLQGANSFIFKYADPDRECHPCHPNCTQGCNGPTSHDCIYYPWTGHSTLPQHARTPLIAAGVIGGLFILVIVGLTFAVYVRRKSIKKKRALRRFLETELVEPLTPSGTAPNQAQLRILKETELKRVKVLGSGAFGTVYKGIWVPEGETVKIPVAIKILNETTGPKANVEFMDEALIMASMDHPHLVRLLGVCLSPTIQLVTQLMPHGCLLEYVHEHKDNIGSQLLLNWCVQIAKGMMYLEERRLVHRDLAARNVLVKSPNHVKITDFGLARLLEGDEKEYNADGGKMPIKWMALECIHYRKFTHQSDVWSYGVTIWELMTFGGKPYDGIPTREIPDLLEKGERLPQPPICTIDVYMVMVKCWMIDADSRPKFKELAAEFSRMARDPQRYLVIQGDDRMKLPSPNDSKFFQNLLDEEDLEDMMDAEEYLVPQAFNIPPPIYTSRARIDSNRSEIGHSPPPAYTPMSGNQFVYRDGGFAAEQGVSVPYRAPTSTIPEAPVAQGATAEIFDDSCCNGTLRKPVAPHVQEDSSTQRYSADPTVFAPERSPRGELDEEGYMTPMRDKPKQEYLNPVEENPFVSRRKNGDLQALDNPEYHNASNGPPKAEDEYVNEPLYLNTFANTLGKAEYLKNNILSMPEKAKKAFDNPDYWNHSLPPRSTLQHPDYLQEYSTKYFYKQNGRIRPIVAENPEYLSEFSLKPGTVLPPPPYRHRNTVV
Focal adhesion kinase 1 (Homo sapiens), sequence (Q05397 2-1052 limits assumed): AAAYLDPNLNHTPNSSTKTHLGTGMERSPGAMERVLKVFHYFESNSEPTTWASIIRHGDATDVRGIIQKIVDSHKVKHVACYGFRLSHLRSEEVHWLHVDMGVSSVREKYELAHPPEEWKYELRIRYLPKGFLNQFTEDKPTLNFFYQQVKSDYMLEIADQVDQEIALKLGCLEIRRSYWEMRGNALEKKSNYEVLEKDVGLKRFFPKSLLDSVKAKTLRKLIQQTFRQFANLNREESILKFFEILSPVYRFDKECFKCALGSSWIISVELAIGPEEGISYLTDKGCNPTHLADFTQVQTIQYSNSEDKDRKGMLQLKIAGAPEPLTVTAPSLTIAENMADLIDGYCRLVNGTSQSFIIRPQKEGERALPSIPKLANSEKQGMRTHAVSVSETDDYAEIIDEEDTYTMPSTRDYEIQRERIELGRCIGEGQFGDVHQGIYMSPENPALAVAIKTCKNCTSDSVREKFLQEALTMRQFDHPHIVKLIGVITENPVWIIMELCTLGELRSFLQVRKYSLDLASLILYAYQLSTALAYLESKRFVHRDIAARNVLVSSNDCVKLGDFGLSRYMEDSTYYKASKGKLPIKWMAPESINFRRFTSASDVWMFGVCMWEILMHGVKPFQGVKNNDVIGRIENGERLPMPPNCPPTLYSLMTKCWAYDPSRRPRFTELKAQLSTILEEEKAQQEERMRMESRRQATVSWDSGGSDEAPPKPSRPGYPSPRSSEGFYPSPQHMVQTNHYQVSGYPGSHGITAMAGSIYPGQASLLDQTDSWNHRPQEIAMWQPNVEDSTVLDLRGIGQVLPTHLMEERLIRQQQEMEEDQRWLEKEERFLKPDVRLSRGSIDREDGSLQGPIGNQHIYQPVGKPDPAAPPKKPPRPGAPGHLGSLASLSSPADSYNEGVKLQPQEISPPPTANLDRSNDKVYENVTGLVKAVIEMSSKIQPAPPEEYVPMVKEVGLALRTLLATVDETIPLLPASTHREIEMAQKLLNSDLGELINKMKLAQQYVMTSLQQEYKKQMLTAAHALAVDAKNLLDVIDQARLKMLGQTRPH
Ephrin type-A receptor 7 (Homo sapiens), sequence (Q15375 28-998 limits assumed): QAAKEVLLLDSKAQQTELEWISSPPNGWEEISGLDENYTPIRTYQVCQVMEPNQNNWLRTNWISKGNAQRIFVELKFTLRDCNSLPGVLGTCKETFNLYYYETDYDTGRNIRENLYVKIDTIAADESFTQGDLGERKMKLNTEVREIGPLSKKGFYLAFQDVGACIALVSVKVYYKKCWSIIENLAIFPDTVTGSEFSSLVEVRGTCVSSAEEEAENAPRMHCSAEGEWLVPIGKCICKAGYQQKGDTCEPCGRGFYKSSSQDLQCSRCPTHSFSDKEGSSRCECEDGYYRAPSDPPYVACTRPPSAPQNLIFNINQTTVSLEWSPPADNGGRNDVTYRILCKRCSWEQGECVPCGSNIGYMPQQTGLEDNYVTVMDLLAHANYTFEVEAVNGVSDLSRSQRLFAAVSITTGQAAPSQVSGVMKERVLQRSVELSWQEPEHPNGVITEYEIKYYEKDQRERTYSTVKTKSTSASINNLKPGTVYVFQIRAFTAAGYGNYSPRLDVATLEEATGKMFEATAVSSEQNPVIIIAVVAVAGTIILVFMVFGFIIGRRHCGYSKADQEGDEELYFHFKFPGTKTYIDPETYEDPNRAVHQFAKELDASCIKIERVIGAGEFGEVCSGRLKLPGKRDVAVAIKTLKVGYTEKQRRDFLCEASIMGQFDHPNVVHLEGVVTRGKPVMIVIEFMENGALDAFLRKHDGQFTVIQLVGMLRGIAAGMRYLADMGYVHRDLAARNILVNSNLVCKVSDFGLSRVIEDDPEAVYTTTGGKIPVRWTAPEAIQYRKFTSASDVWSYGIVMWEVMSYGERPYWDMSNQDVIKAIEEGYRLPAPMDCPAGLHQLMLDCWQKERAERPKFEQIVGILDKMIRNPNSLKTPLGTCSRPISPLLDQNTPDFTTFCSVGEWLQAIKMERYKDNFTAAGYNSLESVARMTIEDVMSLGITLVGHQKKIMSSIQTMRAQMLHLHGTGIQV

Turning to `COc1cc2ncc(-c3ccccc3)nc2cc1OC`, the residual activity in test [1] was 94%; in test [2], 132% (inactive); in test [3], 90%; in test [4], 125%; in test [5], 123%; in test [6], 88%. Also, the residual activity in test [7] was 85%; in test [8], 139%.
